Experimental findings from PubChem BioAssay (EPA / NIEHS) are described below.

Activity calls are given as the source filed them. The calls were made as follows: active = hit-call score of the fitted dose curve at least 0.9, where 1 is the maximum; inactive = score below 0.9.

Chain of Nuclear factor NF-kappa-B p105 subunit (Homo sapiens) (P19838 whole entry, looked up): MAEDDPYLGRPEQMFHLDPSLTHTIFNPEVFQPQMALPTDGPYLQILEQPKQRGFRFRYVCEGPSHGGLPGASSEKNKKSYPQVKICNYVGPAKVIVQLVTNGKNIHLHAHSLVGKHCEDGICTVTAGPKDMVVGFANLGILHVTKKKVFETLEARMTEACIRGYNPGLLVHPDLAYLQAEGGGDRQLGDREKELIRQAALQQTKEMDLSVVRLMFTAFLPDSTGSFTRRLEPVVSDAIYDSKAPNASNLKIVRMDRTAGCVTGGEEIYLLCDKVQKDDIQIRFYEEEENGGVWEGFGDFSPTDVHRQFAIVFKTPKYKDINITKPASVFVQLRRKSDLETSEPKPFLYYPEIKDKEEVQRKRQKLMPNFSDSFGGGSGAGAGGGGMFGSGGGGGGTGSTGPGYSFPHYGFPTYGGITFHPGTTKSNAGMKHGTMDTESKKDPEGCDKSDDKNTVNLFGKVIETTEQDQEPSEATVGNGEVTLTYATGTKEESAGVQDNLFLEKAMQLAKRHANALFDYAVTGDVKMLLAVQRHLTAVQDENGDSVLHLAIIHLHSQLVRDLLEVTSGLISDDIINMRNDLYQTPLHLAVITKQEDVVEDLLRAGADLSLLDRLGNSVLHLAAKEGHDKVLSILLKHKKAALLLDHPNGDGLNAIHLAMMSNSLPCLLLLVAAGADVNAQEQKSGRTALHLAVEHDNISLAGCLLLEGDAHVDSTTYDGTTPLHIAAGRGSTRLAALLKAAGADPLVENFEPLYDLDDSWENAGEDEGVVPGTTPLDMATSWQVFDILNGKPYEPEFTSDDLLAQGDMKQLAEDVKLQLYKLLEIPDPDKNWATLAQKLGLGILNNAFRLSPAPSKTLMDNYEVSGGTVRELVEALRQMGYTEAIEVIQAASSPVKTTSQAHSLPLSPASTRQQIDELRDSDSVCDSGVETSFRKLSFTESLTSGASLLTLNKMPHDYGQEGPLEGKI

Read-out in the test: Nuclear factor NF-kappa-B p105 subunit (Homo sapiens) (UniProt P19838)
Kind of test: LTEA_HepaRG_NFKB1: Life Technologies and Expression Analysis (LTEA) Assay for Nuclear Factor Kappa B Subunit 1 (NFKB1) using HepaRG (AID 2283521).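 Also: TaqMan qRT-PCR transcript normalised to ACTB GAPDH and POLR2A housekeeping genes.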 The following applies: mRNA level, 48 h; actives raise or lower the signal. Here is the method:
LTEA_HepaRG is a cell based, multiplexed-readout assay that uses HepaRG, a human liver cell line, with measurements taken at 48 hours after chemical dosing on a 96-well plate.LTEA_HepaRG_NFKB1 is one of 102 assay component(s) measured in the LTEA HepaRG cell culture assay. It is a marker of Cell proliferation, survival, death.Data from the assay component LTEA_HepaRG_NFKB1 was analyzed into 1 endpoint. This assay endpoint, LTEA_HepaRG_NFKB1, was analyzed with bidirectional fitting relative to DMSO as the negative control and baseline of activity. Using a type of inducible reporter, measures of mRNA induction for gain or loss-of-signal activity can be used to understand regulation of transcription factor activity. To generalize the intended target to other relatable targets, this assay endpoint is annotated to the dna binding intended target family, where the subfamily is NF-kappa B.
A total of 1060 chemcials from the ToxCast library were tested in eight-point concentration-response experiments. Cell culture and cytotoxicity assays were conducted at Thermo Fisher Scientific's Custom Services facility (Madison, WI). A single lot of human HepaRG cells (Thermo Fisher Scientific, Frederick, MD) was used for the cell culture experiments. 96-well format collagen type I coated plates of human HepaRG cells were prepared using established methods. Briefly, cryopreserved HepaRG cells were thawed, plated at a density of approximately 100,000 cells/well in HepaRG Thaw, Plate, and General Purpose media (HPRG770, Thermo Fisher Scientific), and incubated for 48 hours. 0.5% DMSO was selected as vehicle control to balance the requisite need of DMSO in HepaRG cultures to maintain differentiation (for example, baseline metabolism, proportions of hepatocytes vs. cholangiocytes), while enabling further hepatic receptor pathway activation (for example, PXR and CAR) in response to chemical exposure. 48 hours after plating, the culture medium was replaced with HepaRG Serum-Free Incudtion Media. Cells were exposed to each test chemical in duplicate and maintained in CO2 incubators for another 48 hours. Chemical plates were thawed to room temperature and 200x concentrations of treatment groups were prepared. 8-point conentration-reponse curves were made with the highest exposure at 100 uM, followed by half-log dilutions, all in 0.5% DMSO. Each test plate contained variouse controls, induction positive controls (1mM phenobarbital), cytotoxicity positive controls ([…] aflatoxin B1), vehicle controls (0.5% DMSO), and total lysis controls (0.5% DMSO). Cell morphology images were taken using an Essen IncuCyte FLR automated microscope, with six 96-well plates imaged in about 24 minutes. Images were captured and exported and JPEG files. Spent culture media was transfered to black-well plates for the LDH assay, and remaining media was sorted at -80 C for later use. Cells were treated with RLT buffer and frozen until shipped for gene expression analysis. Total RNA was isolated from the cell suspension in 75 uL of Buffer RLT (Qiagen, Germantown, MD 20874) by Quintiles/Expression Analysis (Durham, NC) using a custom isolation procedure. Total RNA from each plate well was transferred to a preamplification plate. Fluidigm's 96.96 Dynamic ArrayTM (Fluidigm, Amsterdam, the Netherlands) technology was used for gene expression analyses by quantitative reverse transcription polymerase chain reaction (qRT-PCR, performed by Quintiles/Expression Analysis, Durham, NC)89. Standard TaqManTM Assays (Applied Biosystems/ThermoFisher Scientific, Foster City, CA) were used to assess the expression of 93 genes selected based on their selectivity and sensitivity to important hepatic receptors known to be modulated by environmental chemicals; importance in human hepatocyte functionality; and hepatotoxicity. […]
As to `c1ccc(OP(Oc2ccccc2)Oc2ccccc2)cc1`, the outcome was inactive. Regarding `[N-]=[N+]=[N-]`, the call was inactive. To `CN(C)C(=O)Cl` belongs “inactive”; to `CCOC(=O)c1ccccc1C(=O)OCC`, “inactive”.

As for `Cc1cccc(N)c1`, the call was inactive. `Nc1cc2c3c(c1)C(c1ccccc1)=N[C@@H](NC(=O)c1cccnc1)C(=O)N3CC2`: the call was inactive. To `Cc1ccc([N+](=O)[O-])cc1C` belongs “inactive”. In the case of `O=[N+]([O-])c1ccc(Cl)c(Cl)c1`, the result was inactive. To `CC(C)(C)OOC(C)(C)C` belongs “inactive”. As for `CCCCN(CCCC)N=O`, the compound was called inactive. As for `CCN(CC)c1ccccc1`, the entry is “inactive”; as for `CCOc1ccc(C(C)(C)COCc2cccc(Oc3ccccc3)c2)cc1`, “inactive”. As for `c1cc2c3c(cccc3c1)CC2`, the entry is “inactive”; as for `CCC1(c2ccccc2)C(=O)N=C(O)NC1=O` (centres undefined), “inactive”; as for `CCOP(=S)(Oc1ccc([N+](=O)[O-])cc1)c1ccccc1` (centres undefined), “inactive”. To `Cc1ccc(N)cc1N` belongs “inactive”; to `O=[N+]([O-])c1ccccc1`, “inactive”; to `CCNc1nc(Cl)nc(NC(C)(C)C)n1`, “inactive”. As for `ClC(Cl)c1ccccc1`, the compound was classed as inactive. As for `COCCOCCO`, the compound was classed as inactive. Consider `O=P(Oc1ccccc1)(Oc1ccccc1)Oc1ccccc1`, for which the compound was called inactive. To `CCC(C)(C)c1ccc(O)cc1` belongs “inactive”; to `O=P1(N(CCCl)CCCl)NCCCO1` (centres undefined), “inactive”; to `O=C(O)C1C(C(=O)O)C2(Cl)C(Cl)=C(Cl)C1(Cl)C2(Cl)Cl` (centres undefined), “inactive”. As to `CCOP(=S)(OCC)SCSCC`, the compound was called inactive. As for `CCCCCCCc1ccc(O)cc1`, the entry is “inactive”; as for `ClC1=C(Cl)C2(Cl)C3C(Cl)C(Cl)CC3C1(Cl)C2(Cl)Cl` (centres undefined), “inactive”.

Regarding `c1nc[nH]n1`, the call was inactive. To `CCCCN(CCCC)SN(C)C(=O)Oc1cccc2c1OC(C)(C)C2` belongs “inactive”.
